# Laboratory results published in the supplement of paper PMC8728848.
# Only a selection was taken, and the strongest signals are over-represented in it overall.
# B1: PX14367A-bth-493-35-493 (Bacteroides thetaiotaomicron) (protein)
# chain: VSSDQVAVAGNAERLFNGAWYNLFEYGTTYANIGYRALQCQDDMMASDVVSRPKYGFNSSYQFNDVAIPSDGRTSFAWYLIYKTIDNCNTAISIKGDSEELRQAQGQALALRAFCYLHLVQHYQFTYLKDKDAPCVPIYTEPTTSGTKPKGKSTVAQVYQQIFDDLNLAQDYLTNYVRKGDGQKFKPNTDVVNGLMARAYLLTGQWGEAAKAAEAARKGYSLMTTTAEYEGFNNISNKEWIWGSPQTLSQSDASYNFYYLDATYVGAYSSFMADPHLMDTFVKGDIRLPLFQWMREGYLGYKKFHMRSDDTADLVLMRSAEMYLIEAEAKVRDGVALDQAVAPLNTLRTARGVGNYDVTGKTKEQVIDEILMERRRELWGEGFGITDVLRNQKAVERMALSEDMQKTEVDCWQEGGSFAKRNPLGHWFLNFPDGKAFSANSSYYLYAIPEKEINANPNL
# Assays:
# Experiment in all cases: glycan array binding signal (z-score within array); higher = stronger binding
# Conditions in all cases: glycan notation: IUPAC condensed, linker removed
# [1] = molecular target: Gal(b1-4)GlcNAc(b1-3)Gal(b1-4)GlcNAc(b1-3)Gal(b1-4)GlcNAc(b1-3)Gal(b1-4)GlcNAc(b1-2)Man(a1-3)[Gal(b1-4)GlcNAc(b1-3)Gal(b1-4)GlcNAc(b1-3)Gal(b1-4)GlcNAc(b1-3)Gal(b1-4)GlcNAc(b1-2)Man(a1-6)]Man(b1-4)GlcNAc(b1-4)[Fuc(a1-6)]GlcNAc
# Summary of the method: (§1)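 Negative Z-scores can be read as non-binding. The Z-score is calculated within each array and then averaged across arrays of one protein sequence at different concentrations or buffers and across linkers. Arrays, 3228 in all, were curated from the Consortium for Functional Glycomics database and kept only where the protein sequence was available.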
# [2] = molecular target: Gal(b1-4)GlcNAc(b1-3)Gal(b1-4)GlcNAc(b1-3)Gal(b1-4)GlcNAc(b1-3)Gal(b1-4)GlcNAc(b1-3)Gal(b1-4)GlcNAc(b1-2)Man(a1-3)[Gal(b1-4)GlcNAc(b1-3)Gal(b1-4)GlcNAc(b1-3)Gal(b1-4)GlcNAc(b1-3)Gal(b1-4)GlcNAc(b1-3)Gal(b1-4)GlcNAc(b1-2)Man(a1-6)]Man(b1-4)GlcNAc(b1-4)[Fuc(a1-6)]GlcNAc
# Summary of the method: as §1
# Gal(b1-6)Gal = molecular target: Gal(b1-6)Gal
# Summary of the method: as §1
# Gal3S6S(b1-4)GlcNAc6S = molecular target: Gal3S6S(b1-4)GlcNAc6S
# Summary of the method: as §1
# [3] = molecular target: GalNAc(b1-3)Gal(a1-4)Gal(b1-4)GlcNAc
# Summary of the method: as §1
# [4] = molecular target: GlcNAc(a1-4)Gal(b1-4)GalNAc
# Summary of the method: as §1
# [5] = molecular target: GlcNAc(b1-2)Man(a1-3)[GlcNAc(b1-4)][GlcNAc(b1-2)Man(a1-6)]Man(b1-4)GlcNAc(b1-4)[Fuc(a1-6)]GlcNAc
# Summary of the method: as §1
# [6] = molecular target: GlcNAc(b1-3)Gal(b1-4)GlcNAc(b1-3)Gal(b1-4)GlcNAc(b1-2)Man(a1-3)[GlcNAc(b1-3)Gal(b1-4)GlcNAc(b1-3)Gal(b1-4)GlcNAc(b1-2)Man(a1-6)]Man(b1-4)GlcNAc(b1-4)GlcNAc
# Summary of the method: as §1
# [7] = molecular target: GlcNAc6S(b1-3)Gal(b1-4)GlcNAc
# Summary of the method: as §1
# Man(a1-2)Man(a1-3)Man = molecular target: Man(a1-2)Man(a1-3)Man
# Summary of the method: as §1
# [8] = molecular target: Man(a1-2)Man(a1-3)[Man(a1-6)]Man(a1-6)[Man(a1-2)Man(a1-3)]Man(b1-4)GlcNAc(b1-4)GlcNAc
# Summary of the method: as §1
# [9] = molecular target: Man(a1-3)[Man(a1-6)]Man(b1-4)GlcNAc(b1-4)GlcNAc
# Summary of the method: as §1
# [10] = molecular target: Neu5Ac(a2-3)Gal(b1-3)GalNAc
# Summary of the method: as §1
# [11] = molecular target: Neu5Ac(a2-3)Gal(b1-3)GalNAc(b1-4)[Neu5Ac(a2-8)Neu5Ac(a2-3)]Gal(b1-4)Glc
# Summary of the method: as §1
# [12] = molecular target: Neu5Ac(a2-3)Gal(b1-3)GlcNAc(b1-3)GalNAc
# Summary of the method: as §1
# [13] = molecular target: Neu5Ac(a2-3)Gal(b1-4)GlcNAc(b1-3)Gal(b1-4)GlcNAc(b1-3)Gal(b1-4)GlcNAc
# Summary of the method: as §1
# [14] = molecular target: Neu5Ac(a2-3)Gal(b1-4)GlcNAc(b1-3)Gal(b1-4)GlcNAc(b1-3)Gal(b1-4)GlcNAc(b1-2)Man(a1-3)[Neu5Ac(a2-3)Gal(b1-4)GlcNAc(b1-3)Gal(b1-4)GlcNAc(b1-3)Gal(b1-4)GlcNAc(b1-2)Man(a1-6)]GalNAc
# Summary of the method: as §1
# [15] = molecular target: Neu5Ac(a2-3)Gal(b1-4)[Fuc(a1-3)]GlcNAc(b1-2)Man
# Summary of the method: as §1
# [16] = molecular target: Neu5Ac(a2-3)[GalNAc(b1-4)]Gal(b1-4)Glc
# Summary of the method: as §1
# [17] = molecular target: Neu5Ac(a2-6)Gal(b1-4)GlcNAc(b1-2)Man(a1-3)[Man(a1-6)]Man(b1-4)GlcNAc(b1-4)GlcNAc
# Summary of the method: as §1
# [18] = molecular target: Neu5Ac(a2-6)Gal(b1-4)GlcNAc(b1-2)[Neu5Ac(a2-6)Gal(b1-4)GlcNAc(b1-4)]Man(a1-3)[GlcNAc(b1-4)][Neu5Ac(a2-6)Gal(b1-4)GlcNAc(b1-4)Man(a1-6)]Man(b1-4)GlcNAc(b1-4)GlcNAc
# Summary of the method: as §1
# [19] = molecular target: Neu5Ac(a2-6)Gal(b1-4)GlcNAc(b1-3)Gal(b1-4)GlcNAc(b1-2)Man(a1-3)[Neu5Ac(a2-6)Gal(b1-4)GlcNAc(b1-3)Gal(b1-4)GlcNAc(b1-2)Man(a1-6)]GalNAc
# Summary of the method: as §1
# [20] = molecular target: Neu5Ac(a2-6)Gal(b1-4)GlcNAc(b1-3)[Neu5Ac(a2-6)Gal(b1-4)GlcNAc(b1-6)]GalNAc
# Summary of the method: as §1
# [21] = molecular target: Neu5Ac(a2-6)Gal(b1-4)GlcNAc(b1-6)[Gal(b1-3)]GalNAc
# Summary of the method: as §1
# [22] = molecular target: Neu5Ac(a2-6)GalNAc(b1-4)GlcNAc
# Summary of the method: as §1
# [23] = molecular target: Neu5Ac(a2-8)Neu5Ac(a2-3)[Gal(b1-3)GalNAc(b1-4)]Gal(b1-4)Glc
# Summary of the method: as §1
# [24] = molecular target: Neu5Ac(a2-8)Neu5Gc(a2-3)Gal(b1-4)GlcNAc
# Summary of the method: as §1
binder,measurement,setting,value
B1,glycan array binding signal (z-score),[1],2.51
same,glycan array binding signal (z-score),[2],6.87
same,glycan array binding signal (z-score),Gal(b1-6)Gal,-0.332
same,glycan array binding signal (z-score),Gal3S6S(b1-4)GlcNAc6S,0.726
same,glycan array binding signal (z-score),[3],4.2
same,glycan array binding signal (z-score),[4],-0.551
same,glycan array binding signal (z-score),[5],-0.396
same,glycan array binding signal (z-score),[6],1.06
same,glycan array binding signal (z-score),[7],-0.213
same,glycan array binding signal (z-score),Man(a1-2)Man(a1-3)Man,0.44
same,glycan array binding signal (z-score),[8],-0.608
same,glycan array binding signal (z-score),[9],0.166
same,glycan array binding signal (z-score),[10],-0.407
same,glycan array binding signal (z-score),[11],-0.448
same,glycan array binding signal (z-score),[12],-0.042
same,glycan array binding signal (z-score),[13],-0.083
same,glycan array binding signal (z-score),[14],1.29
same,glycan array binding signal (z-score),[15],-0.443
same,glycan array binding signal (z-score),[16],-0.325
same,glycan array binding signal (z-score),[17],0.504
same,glycan array binding signal (z-score),[18],-0.361
same,glycan array binding signal (z-score),[19],6.47
same,glycan array binding signal (z-score),[20],-0.601
same,glycan array binding signal (z-score),[21],0.377
same,glycan array binding signal (z-score),[22],-0.719
same,glycan array binding signal (z-score),[23],-0.3
same,glycan array binding signal (z-score),[24],11.1
